# From PubChem BioAssay
# Activity calls are given as the source filed them.
# Key:
# [1] = E. coli DRC41 culture turbidity changes, primary screen, E. coli filamentation inducer project, strain DRC41, OD650, 48 h (AID 1152);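 further: E. coli MC1000 strain DRC41 lacking acrAB efflux pump and sulA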; details: E. coli DRC41 (acrAB sulA), higher = more signal, called active from +8 up or from −8 down
# [2] = small-molecule binders of probe aLefty1, primary screen, biochemical, small-molecule microarray, 635/667 nm fluorescence (AID 1153); details: higher = more signal;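 further: score merges spot fluorescence with signal-to-noise ratio from the scanned slide images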
# [3] = PSAC antagonists in infected red cells, primary screen, cell-based, P. falciparum Indochina, OD700, 1 h (AID 1154); details: P. falciparum Indochina infected RBC osmotic lysis, higher = more signal, called active from +8 up or from −8 down
# [4] = PSAC antagonists in infected red cells, primary screen, cell-based, P. falciparum Indochina, OD700, 2 h (AID 1155);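 further: lysis reports solute entry through the parasite surface anion channel PSAC; channel blockers reduce lysis of infected cells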; details: P. falciparum Indochina infected erythrocytes, osmotic lysis OD700; higher = more signal, called active from +8 up or from −8 down
# [5] = osmotic lysis modulators in infected erythrocytes, primary screen, PSAC antagonist project, cell-based, P. falciparum Indochina, OD700, 3 h (AID 1156); details: higher = more signal, called active from +8 up or from −8 down
# [6] = PSAC antagonists in infected red cells, primary screen, cell-based, P. falciparum Indochina, OD700, 18 h (AID 1157); details: P. falciparum Indochina infected erythrocytes, osmotic lysis OD700, 18 h; higher = more signal, called active from +8 up or from −8 down
# [7] = modulators of S6 phosphorylation in cells, primary screen, cell-based, A549, cytoblot, luminescence, serum-stimulated (AID 1158); details: A549 phospho-S6 cytoblot, 5 h, higher = more signal;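 further: serum-stimulated A549 lung adenocarcinoma cells; signal is phosphorylated S6 detected by cytoblot immunostaining with HRP secondary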
# [8] = biological target: NADPH oxidase 2 (Homo sapiens) (UniProt P04839); assay: NOX2-dependent H2O2 signal modulators, primary screen, NOX inhibitor project, cell-based, HEK293-NOX2, PMA-stimulated, Amplex Red fluorescence (AID 1159); details: 45 min, higher = more signal, called active from +8 up or from −8 down; further: test concentration not given here
# Sequence of NADPH oxidase 2 (Homo sapiens) (P04839 whole entry, looked up): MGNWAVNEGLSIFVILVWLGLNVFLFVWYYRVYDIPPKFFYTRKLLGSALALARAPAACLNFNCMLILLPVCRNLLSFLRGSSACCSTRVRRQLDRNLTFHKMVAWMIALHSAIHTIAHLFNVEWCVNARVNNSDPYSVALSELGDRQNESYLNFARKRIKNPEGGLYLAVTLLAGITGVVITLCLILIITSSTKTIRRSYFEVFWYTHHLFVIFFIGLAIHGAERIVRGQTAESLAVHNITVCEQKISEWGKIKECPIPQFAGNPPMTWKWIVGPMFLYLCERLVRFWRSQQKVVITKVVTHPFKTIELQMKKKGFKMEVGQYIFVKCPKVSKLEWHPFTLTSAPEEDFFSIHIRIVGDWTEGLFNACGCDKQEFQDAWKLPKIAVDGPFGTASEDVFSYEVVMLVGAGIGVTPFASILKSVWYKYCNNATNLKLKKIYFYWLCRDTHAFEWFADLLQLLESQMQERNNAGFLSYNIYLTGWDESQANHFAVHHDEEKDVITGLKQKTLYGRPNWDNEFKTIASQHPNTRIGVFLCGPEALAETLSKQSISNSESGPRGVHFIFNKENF
# [9] = biological target: NADPH oxidase 4 (Homo sapiens) (UniProt Q9NPH5); assay: NOX4-dependent H2O2 signal modulators, primary screen, NOX inhibitor project, cell-based, HEK293-NOX4, tetracycline-induced, Amplex Red fluorescence (AID 1160); details: 45 min, higher = more signal, called active from +8 up or from −8 down
# Sequence of NADPH oxidase 4 (Homo sapiens) (Q9NPH5 whole entry, looked up): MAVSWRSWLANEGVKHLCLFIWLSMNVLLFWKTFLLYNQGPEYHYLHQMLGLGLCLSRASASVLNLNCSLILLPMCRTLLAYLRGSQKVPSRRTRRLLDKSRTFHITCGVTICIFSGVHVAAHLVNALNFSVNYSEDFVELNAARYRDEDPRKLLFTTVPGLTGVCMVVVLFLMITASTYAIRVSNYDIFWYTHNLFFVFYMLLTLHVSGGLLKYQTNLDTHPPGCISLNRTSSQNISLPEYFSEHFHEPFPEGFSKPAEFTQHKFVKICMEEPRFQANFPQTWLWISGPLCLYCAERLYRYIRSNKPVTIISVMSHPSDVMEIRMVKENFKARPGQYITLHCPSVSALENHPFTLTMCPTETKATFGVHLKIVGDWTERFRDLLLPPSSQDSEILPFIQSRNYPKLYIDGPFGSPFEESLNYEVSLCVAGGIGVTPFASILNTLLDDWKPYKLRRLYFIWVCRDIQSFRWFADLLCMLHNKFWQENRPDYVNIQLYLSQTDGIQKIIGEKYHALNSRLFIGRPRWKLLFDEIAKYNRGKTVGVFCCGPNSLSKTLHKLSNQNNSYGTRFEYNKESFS
# [10] = biological target: NADPH oxidase 5 (Homo sapiens) (UniProt Q96PH1); assay: NOX5-dependent H2O2 signal modulators, primary screen, NOX inhibitor project, cell-based, HEK293-NOX5, Amplex Red fluorescence (AID 1161); details: HEK293-NOX5, ionomycin, 45 min, higher = more signal
# Sequence of NADPH oxidase 5 (Homo sapiens) (Q96PH1 whole entry, looked up): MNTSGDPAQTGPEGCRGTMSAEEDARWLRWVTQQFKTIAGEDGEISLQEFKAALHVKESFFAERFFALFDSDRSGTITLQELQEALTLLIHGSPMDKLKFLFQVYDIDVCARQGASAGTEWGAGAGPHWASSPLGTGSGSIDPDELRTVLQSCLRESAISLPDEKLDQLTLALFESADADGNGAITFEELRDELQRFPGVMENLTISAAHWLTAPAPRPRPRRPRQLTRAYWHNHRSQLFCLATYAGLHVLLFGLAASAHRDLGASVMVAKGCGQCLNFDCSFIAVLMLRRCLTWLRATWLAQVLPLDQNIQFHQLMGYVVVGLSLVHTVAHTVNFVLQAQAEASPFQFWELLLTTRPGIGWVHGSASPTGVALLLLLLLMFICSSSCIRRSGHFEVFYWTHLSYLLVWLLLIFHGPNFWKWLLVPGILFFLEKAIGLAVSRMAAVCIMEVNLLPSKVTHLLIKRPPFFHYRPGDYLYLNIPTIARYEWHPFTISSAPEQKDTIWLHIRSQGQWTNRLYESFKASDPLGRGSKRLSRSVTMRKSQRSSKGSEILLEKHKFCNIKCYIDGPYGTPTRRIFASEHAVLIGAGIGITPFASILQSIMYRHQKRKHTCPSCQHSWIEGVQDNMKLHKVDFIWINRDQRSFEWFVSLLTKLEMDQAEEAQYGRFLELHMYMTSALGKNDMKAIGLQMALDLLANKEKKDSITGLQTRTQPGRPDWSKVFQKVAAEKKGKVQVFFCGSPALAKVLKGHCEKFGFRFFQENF
SMILES,z-score [1],composite z-score [2],z-score [3],z-score [4],z-score [5],z-score [6],z-score [7],z-score [8],z-score [9],z-score [10]
COC(=O)Cn1c(C(=O)N(C)C)cc2c1C[C@H]1CN(C(=O)c3ccccc3)[C@@](Cc3ccc(F)cc3)(C(=O)OC)[C@@H]21,-1.25 (inactive),0.523,0.628 (inactive),0.238 (inactive),0.13 (inactive),0.52 (inactive),-0.38,0.174 (inactive),-0.765 (inactive),-1.26
C[C@H]1NC(=O)[C@@]23C(=O)N[C@@H](Cc4ccccc4)C2[C@H](C)[C@@]2(C)O[C@H]2C3/C=C/C/C=C\CNC(=O)[C@H](Cc2ccccc2)NC1=O (stereo not given in full),-0.213 (inactive),-0.0378,0.874 (inactive),0.577 (inactive),0.395 (inactive),0.33 (inactive),-0.271,1.63 (inactive),-1.2 (inactive),0.201
COc1ccc([Si](C)(C)[C@@H]2[C@@H](CC(=O)N(CCO)Cc3ccccc3)O[C@]3(C(=O)N(Cc4cccc(N5CCOC5=O)c4)c4ccccc43)[C@H]2C)cc1,-0.179 (inactive),0.677,5.73 (inactive),1.14 (inactive),-0.0706 (inactive),0.843 (inactive),0.475,1.08 (inactive),1.35 (inactive),1.75
COCCOC(=O)N1C(=O)[C@@]2(c3cc(C#Cc4ccc(OC)cc4)ccc31)[C@H](c1ccccc1OCCO)N1[C@H](c3ccccc3)[C@H](c3ccccc3)OC(=O)[C@H]1[C@@H]2C(=O)N1CCCCCCC1,2.97 (inactive),2.81,0.999 (inactive),0.57 (inactive),0.338 (inactive),-0.122 (inactive),1.99,-0.126 (inactive),0.201 (inactive),1.19
CC(C)(C)OC(=O)CC[C@@]1(C(=O)NCc2ccccc2)N=C(c2ccc(OCCCO)cc2)O[C@@H]1c1ccccc1N=[N+]=[N-],0.775 (inactive),0.347,33.2 (active),30 (active),4.99 (inactive),6.74 (inactive),0.787,-1.8 (inactive),0.457 (inactive),-1.86
O=C1O[C@H](c2ccccc2)[C@H](c2ccccc2)N2[C@H]1[C@@H](C(=O)O)[C@]1(C(=O)Nc3ccc(C#CC4=CCCCC4)cc31)[C@H]2c1ccc(O)cc1,-1.14 (inactive),-0.242,-2.37 (inactive),-0.921 (inactive),-10.4 (active),-0.451 (inactive),-0.497,1.62 (inactive),-3.15 (inactive),-0.32
CN(C)C(=O)[C@@]1(Cc2ccccc2CN=[N+]=[N-])N=C(c2ccc(OCCCO)cc2)O[C@H]1c1ccccc1CN=[N+]=[N-],-0.395 (inactive),0.315,10.9 (active),1.46 (inactive),0.589 (inactive),0.515 (inactive),0.0709,-0.379 (inactive),1.43 (inactive),2.09
CN1C(=O)C2C=CC(C(O)c3ccccn3)N(N(c3ccccc3)c3ccccc3)C2C1=O (stereo not given),-1.06 (inactive),0.0774,1.5 (inactive),1.14 (inactive),0.303 (inactive),1.05 (inactive),-0.618,-0.486 (inactive),-1.94 (inactive),-2.33
O=C1C2C=CC(C(O)c3ccc(F)cc3)N(n3cnnc3)C2C(=O)N1Cc1ccccc1 (stereo not given),-0.792 (inactive),0.041,0.138 (inactive),-0.995 (inactive),0.987 (inactive),-2.02 (inactive),1.2,-3.1 (inactive),-1.12 (inactive),-4.43
COc1ccc([Si](C)(C)[C@@H]2[C@@H](CC(=O)N3Cc4ccccc4C[C@H]3CO)O[C@]3(C(=O)N(Cc4cccc(N5C(=O)c6cccc7cccc5c67)c4)c4ccccc43)[C@H]2C)cc1,-0.721 (inactive),-0.0601,2.4 (inactive),0.963 (inactive),-0.369 (inactive),0.376 (inactive),0.015,-0.579 (inactive),0.668 (inactive),2.34
COCCOC(=O)N1C(=O)[C@@]2(c3cc(C#CCNC(N)=O)ccc31)[C@H](C(=O)N1CCc3cc(OC)c(OC)cc3C1)[C@H]1C(=O)O[C@H](c3ccccc3)[C@H](c3ccccc3)N1[C@@H]2c1ccccc1OCCO,1.83 (inactive),0.479,3.14 (inactive),0.178 (inactive),0.435 (inactive),-0.244 (inactive),1.81,1.58 (inactive),1.09 (inactive),-0.672
